Measured values published in the supplement of paper PMC4723716.
± gives the uncertainty stated by the source. Whole data set: some 9,900 compounds, median “viability index relative to DMSO control” near 1, cut for the lowest 2% near 0.85. The list comes from a sample in which the lowest values are over-represented; it also holds similar structures and randomly drawn compounds.

System: Plasmodium falciparum NF54 stage V gametocytes
Test: viability index relative to DMSO control (fraction); higher = less gametocyte killing
Settings: 2.5 µM, incubation time: 72 h
Summary of the method: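 P. falciparum NF54 stage V gametocytes (serum-free medium, 0.75% gametocytemia, 1.25% hematocrit) were exposed to compound at 2.5 µM for 72 hr at 37°C under low oxygen, then stained with MitoTracker Red CMXRos and saponin for one to two hours. Red particles of 20–70 µm2 in one field per well were counted, and the viability index is that count scaled to the plate mean of solvent-only wells.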

[1] = library set: Broad Institute DOS
[2] = library set: Broad Institute Blood Stage

Row | SMILES | viability index [1] | viability index [2]
1 | CN(C)C(=O)c1cccc(-c2ccc3c(c2)[C@H]2[C@H](CCN2C(=O)c2cnccn2)[C@H](CO)N3)c1 | 1.1 ± 0.035 | –
2 | COc1ccc2c3c([C@@H](CO)N(C[C@]33CCN(CC3)C(=O)c3ccc4OCOc4c3)C(=O)Nc3ccc(F)cc3)n(C)c2c1 | 0.967 ± 0.057 | –
3 | O=C(c1ccc2c(c1)OCO2)N1C[C@@H]2N[C@H](C1)[C@H]2c1ccc(/C=C/c2ccccc2)cc1 | 1.05 ± 0.017 | –
4 | C[C@@H]1CN([C@H](C)CO)C(=O)CCCn2nncc2CO[C@@H]1CN(C)S(=O)(=O)c1ccc2c(c1)OCCCO2 | 1.025 ± 0.0016 | –
5 | C[C@@H]1CN([C@@H](C)CO)C(=O)c2c(c3ccccc3n2C)-c2ccccc2CO[C@H]1CN(C)C(=O)Nc1ccccc1C(F)(F)F | 0.805 ± 0.084 | –
6 | COc1ccc(S(=O)(=O)Nc2ccc3c(c2)[C@H]2C[C@H](CC(=O)N(C)C)O[C@@H](CO)[C@H]2O3)cc1 | 1.11 ± 0.014 | –
7 | NCC[C@H]1CC[C@@H](NC(=O)Cc2ccncc2)[C@H](CO)O1 | 1.091 ± 0.0072 | –
8 | CC(C)CC#Cc1ccc([C@@H]2[C@@H](CO)N3CCCCN(C(=O)Nc4ccccc4)C[C@H]23)cc1 | 0.844 ± 0.032 | –
9 | O=C(Cc1ccccc1)N1CC(=O)N2[C@H](CO)[C@H](c3ccc(C#Cc4ccccc4)cc3)[C@H]2C1 | – | 0.728 ± 0.097
10 | O=C(Nc1cccc(F)c1)N1CCCCN2[C@H](C1)[C@H](c1ccc(C#Cc3cccnc3)cc1)[C@@H]2CO | 0.836 ± 0.036 | –
11 | C[C@H]1CN([C@@H](C)CO)C(=O)Cc2cc(NC(=O)CCC(F)(F)F)ccc2O[C@H]1CN(C)CC1CC1 | 1.0278 ± 0.00041 | –
12 | Cc1ccc(S(=O)(=O)Nc2cccc3c2O[C@H](CN(C)C(=O)Nc2ccc(C(F)(F)F)cc2)[C@@H](C)CN([C@H](C)CO)C3=O)cc1 | 1.02 ± 0.029 | –
13 | C[C@@H]1CN([C@@H](C)CO)C(=O)c2cccc(NC(=O)C3CC3)c2O[C@@H]1CN(C)C(=O)Nc1ccc(C(F)(F)F)cc1 | – | 0.594 ± 0.06
14 | COc1ccc(NC(=O)N(C)C[C@H]2Oc3c(NC(=O)CCCCCC(=O)Nc4ccccc4N)cccc3C(=O)N([C@@H](C)CO)C[C@@H]2C)cc1 | 0.991 ± 0.081 | –
15 | C/C=C/c1ccc2c(c1)[C@@H]1[C@@H](CCN1C(=O)C1CCCC1)[C@H](CO)N2 | 1.06 ± 0.045 | –
16 | C[C@@H]1CN([C@H](C)CO)C(=O)Cc2cc(NC(=O)c3ccncc3)ccc2O[C@H]1CN(C)C(=O)Nc1ccc(F)cc1 | 0.944 ± 0.12 | –
17 | Cc1ccc(S(=O)(=O)Nc2ccc3c(c2)C(=O)N(C)[C@@H]2CC[C@H](CC(=O)NCCc4ccncc4)O[C@H]2CO3)cc1 | 1.04 ± 0.026 | –
18 | CCCN(C)C[C@@H]1Oc2cc(/C=C/c3ccccc3)ccc2S(=O)(=O)N([C@@H](C)CO)C[C@H]1C | 1.102 ± 0.0059 | –
19 | CCC(=O)NC[C@H]1[C@@H](c2ccc(-c3ccc(C#N)cc3)cc2)[C@@H](CO)N1CCC(F)(F)F | 1.01 ± 0.028 | –
20 | C[C@@H]1CN([C@H](C)CO)S(=O)(=O)c2ccc(C#Cc3cccc(F)c3)cc2O[C@@H]1CN(C)S(=O)(=O)c1cn(C)cn1 | 1.01 ± 0.055 | –
21 | O=C(C[C@@H]1CC[C@H]2[C@@H](COC[C@@H](O)CN2C(=O)c2ccccc2F)O1)NCc1ccc(Cl)c(Cl)c1 | 1.09 ± 0.036 | –
22 | COc1ccc(C#Cc2ccc([C@@H]3[C@@H](CO)N4CCCCN(C(=O)Nc5cccc(F)c5)C[C@H]34)cc2)cc1 | – | 0.654 ± 0.049
23 | CC(C)(C)S(=O)N1Cc2cc(C(=O)NCc3ccc4c(c3)OCO4)nc(-c3cccc(-c4cc5ccccc5o4)c3)c2[C@H]1CCO (stereo partly drawn) | 0.656 ± 0.04 | –
24 | O=S(=O)(c1ccccc1)N1CCCCN2[C@H](CO)[C@@H](c3ccc(C#CC4CCCC4)cc3)[C@@H]2C1 | 1.01 ± 0.026 | –

Row | SMILES | viability index [1] | viability index [2]
25 | CO[C@@H]1CN(C)C(=O)c2cc(NS(=O)(=O)CC(F)(F)F)ccc2OC[C@H](C)NC[C@@H]1C | 1.05 ± 0.059 | –
26 | O=C(Nc1cc(F)ccc1F)N1CCCCN2[C@H](CO)[C@H](c3ccc(C4=CCCCC4)cc3)[C@@H]2C1 | 0.935 ± 0.14 | –
27 | COc1cccc(S(=O)(=O)N[C@H]2CC[C@@H](CC(=O)NC3Cc4ccccc4C3)O[C@@H]2CO)c1 | 0.999 ± 0.044 | –
28 | N#C[C@@H]1[C@@H](c2ccc(C#CC3(O)CCCC3)cc2)[C@@H](CO)N1C(=O)C1CCCCC1 | 1.11 ± 0.019 | –
29 | COc1ccc2c3c([C@@H](CO)N(C[C@]33CN(C3)C(=O)CC3CC3)C(=O)C3CCCC3)n(C)c2c1 | 0.932 ± 0.021 | –
30 | C[C@@H]1CN([C@@H](C)CO)C(=O)c2cc(C#Cc3ccccc3)cnc2O[C@H]1CN(C)C(=O)c1ccccc1 | 1 ± 0.091 | –
31 | Cc1ccccc1-c1ccc2c(c1)O[C@@H](CN(C)C(=O)Nc1ccc(C(F)(F)F)cc1)[C@@H](C)CN([C@@H](C)CO)S2(=O)=O | 0.838 ± 0.12 | –
32 | O=C(c1cccnc1)N1CC(=O)N2[C@H](CO)[C@H](c3ccc(-c4ccccc4F)cc3)[C@H]2C1 | 1.04 ± 0.041 | –
33 | C[C@H]1CN([C@@H](C)CO)C(=O)c2c(c3ccccc3n2C)-c2ccccc2CO[C@H]1CN(C)C | 1.04 ± 0.052 | –
34 | CC(C)C#Cc1ccc([C@@H]2[C@H]3CN(C(=O)Cc4ccccc4)CC(=O)N3[C@H]2CO)cc1 | 0.864 ± 0.047 | –
35 | Cc1ccc(S(=O)(=O)N2CC[C@@H]3[C@@H](CO)Nc4ccc(-c5cccc(C(=O)N(C)C)c5)cc4[C@@H]32)cc1 | 0.837 ± 0.012 | –
36 | CCNC(=O)C[C@@H]1CC[C@H]2[C@@H](COC[C@H](O)CN2C(=O)c2ccccn2)O1 | 1.14 ± 0.062 | –
37 | O=C(C[C@@H]1CC[C@@H]2[C@H](COC[C@@H](O)CN2C(=O)c2ccncc2)O1)NCc1cc(F)cc(F)c1 | 1.05 ± 0.12 | –
38 | Cc1noc(C)c1NC(=O)N(C)C[C@H]1Oc2ccc(NC(=O)Cc3cn(C)c4ccccc34)cc2CC(=O)N([C@@H](C)CO)C[C@H]1C | 0.941 ± 0.2 | –
39 | C[C@@H]1CN([C@@H](C)CO)C(=O)c2cc(C#Cc3ccccc3)cnc2O[C@@H]1CN(C)C(=O)c1ccccc1 | 1.08 ± 0.028 | –
40 | CC(C)(C)[S@@](=O)N1Cc2cc(C(=O)NCCc3ccncc3)nc(-c3cccc(-c4cccc(C#N)c4)c3)c2[C@H]1CCO | 1.06 ± 0.084 | –
41 | C[C@H]1CN([C@@H](C)CO)C(=O)c2c(c3ccccc3n2C)-c2ccccc2CO[C@@H]1CN(C)C(=O)Nc1ccccc1C(F)(F)F | 1.009 ± 0.0034 | –
42 | COc1ccc(S(=O)(=O)Nc2ccc3c(c2)C(=O)N([C@H](C)CO)C[C@H](C)[C@@H](CN(C)S(=O)(=O)c2ccc(Cl)cc2)OCCCC[C@H](C)O3)cc1 | 0.886 ± 0.03 | –
43 | CC(C)C#Cc1ccc([C@@H]2[C@@H](CO)N3C(=O)CN(C(=O)Cc4ccccc4)C[C@H]23)cc1 | 1.04 ± 0.039 | –
44 | O=C(Nc1ccc(F)cc1)N1CC(=O)N2[C@H](CO)[C@H](c3ccc(C#Cc4cccnc4)cc3)[C@@H]2C1 | 1.028 ± 0.0039 | –
45 | CCCC#Cc1cnc2c(c1)C(=O)N([C@@H](C)CO)C[C@@H](C)[C@H](CN(C)C(=O)Nc1cc(F)ccc1F)O2 | 1.05 ± 0.041 | –
46 | C[C@H]1CN([C@@H](C)CO)S(=O)(=O)c2ccc(C#Cc3cccc(F)c3)cc2O[C@@H]1CN(C)S(=O)(=O)c1cn(C)cn1 | 0.985 ± 0.049 | –
47 | COc1ccc(S(=O)(=O)N(C)C[C@H]2Oc3c(NC(=O)c4nc5ccccc5s4)cccc3C(=O)N([C@H](C)CO)C[C@H]2C)cc1 | 1.03 ± 0.022 | –
48 | CC(C)C#Cc1ccc([C@@H]2[C@H](CO)N3C(=O)CN(C(=O)Cc4ccccc4)C[C@@H]23)cc1 | 1.1 ± 0.016 | –

Row | SMILES | viability index [1] | viability index [2]
49 | OC[C@H]1[C@@H](c2ccc(-c3cccc(F)c3)cc2)[C@@H]2CN(Cc3cncnc3)CCCCN12 | 0.963 ± 0.1 | –
50 | O=C(CN1CCOCC1)N1[C@H](CO)[C@H]2c3ccccc3NC[C@H]21 | 1 ± 0.088 | –
51 | O=C(C[C@H]1CC[C@H]2NC[C@@H](O)COC[C@@H]2O1)N1CCc2ccccc2C1 | 1.03 ± 0.049 | –
52 | Cc1ccc(OC(=O)N(C)C[C@@H]2OCc3ccccc3-c3ccccc3C(=O)N([C@H](C)CO)C[C@@H]2C)cc1 | 0.993 ± 0.036 | –
53 | COCC(=O)N1[C@H](CO)[C@@H](c2ccccc2)C12CN(Cc1cc(F)ccc1F)C2 | 1.07 ± 0.023 | –
54 | C[C@H]1CN([C@@H](C)CO)C(=O)c2ccccc2-c2ccccc2CO[C@H]1CN(C)C(=O)Nc1cccc(Cl)c1Cl | 0.9208 ± 0.0078 | –
55 | C[C@@H]1CN([C@@H](C)CO)C(=O)c2cc(NC(=O)C3CCCCC3)ccc2O[C@@H](C)CCCCO[C@@H]1CN(C)C(=O)CCC(F)(F)F | 1.05 ± 0.025 | –
56 | CO[C@H](CN(C)S(=O)(=O)c1ccc(C)cc1)[C@H](C)CN(C(=O)Nc1ccccc1F)[C@H](C)CO | 1.06 ± 0.026 | –
57 | O=C(C[C@H]1CC[C@@H]2[C@H](COC[C@@H](O)CN2S(=O)(=O)c2ccc(F)cc2)O1)NCCN1CCCCC1 | 1.113 ± 0.0099 | –
58 | CN(C)C(=O)C[C@@H]1C=C[C@H](NC(=O)c2ccc(F)cc2)[C@@H](CO)O1 | 1.11 ± 0.097 | –
59 | O=C(Cc1ccncc1)N1CC[C@@H]2[C@H](CO)Nc3ccc(Br)cc3[C@@H]21 | 1.077 ± 0.0015 | –
60 | COc1ccc(S(=O)(=O)N(C)C[C@H]2OCCCC[C@@H](C)Oc3ccc(NC(=O)Cc4ccccc4)cc3C(=O)N([C@@H](C)CO)C[C@@H]2C)cc1 | 1.07 ± 0.17 | –
61 | Cc1ccc(S(=O)(=O)Nc2ccc3c(c2)C(=O)N([C@@H](C)CO)C[C@@H](C)[C@H](CN(C)S(=O)(=O)c2cccs2)OCCCC[C@@H](C)O3)cc1 | 1.13 ± 0.086 | –
62 | O=C([C@@H]1[C@@H](CO)[C@@H]2Cn3c(ccc(C4=CCCC4)c3=O)[C@H]1N2C(=O)c1cccnc1)N1CCOCC1 | 1.08 ± 0.038 | –
63 | Cc1ccc(S(=O)(=O)Nc2ccc3c(c2)C(=O)N([C@H](C)CO)C[C@H](C)[C@H](CN(C)S(=O)(=O)c2cccs2)OCCCC[C@H](C)O3)cc1 | 1.07 ± 0.14 | –
64 | COc1ccccc1CN1CC[C@@H]2[C@H](CO)Nc3ccc(-c4cccc(C(=O)N(C)C)c4)cc3[C@@H]21 | 0.841 ± 0.072 | –
65 | N#C[C@@H]1[C@@H](c2ccccc2-c2ccccc2)[C@H](CO)N1C(=O)Cc1ccncc1 | 1.1 ± 0.2 | –
66 | COc1cccc(-c2cccc(-c3nc(C(=O)NCc4ccc(Oc5ccccc5)cc4)cc4c3[C@@H](CCO)N(S(=O)C(C)(C)C)C4)c2)c1 (stereo partly drawn) | – | 0.799 ± 0.032
67 | COc1ccc2c3c([nH]c2c1)[C@H](CO)N(C[C@]31CCN(Cc2ccncc2)CC1)C(=O)CC1CC1 | 0.934 ± 0.098 | –
68 | Cc1ccc(OC(=O)N(C)C[C@@H]2OCc3ccccc3-c3ccccc3C(=O)N([C@H](C)CO)C[C@H]2C)cc1 | 0.834 ± 0.091 | –
69 | COc1cccc(-c2ccc([C@@H]3[C@@H]4CN(S(=O)(=O)Cc5ccccc5)C[C@H]3N4)cc2)c1 | 0.808 ± 0.031 | –
70 | C/C=C/c1ccc([C@H]2[C@@H](CO)N(C(=O)NC3CCCCC3)[C@H]2C#N)cc1 | 1.11 ± 0.16 | –
71 | C[C@H]1CN([C@@H](C)CO)C(=O)CCCn2nncc2CO[C@H]1CN(C)C(=O)c1ccc2ccn(C)c2c1 | 1.015 ± 0.0067 | –
72 | CC(C)C#Cc1ccc([C@H]2[C@@H](CO)N3C(=O)CN(C(=O)Cc4ccccc4)C[C@H]23)cc1 | 0.848 ± 0.025 | –
